Laboratory results as given in PubChem BioAssay.
Active and inactive are the calls of the source.

Assays:
[1] = system: PRMT1 (protein arginine N-methyltransferase 1); test: small molecules binding arginine methyltransferase PRMT1 – biochemical, small-molecule microarray, 635 nm fluorescence, primary screen (AID 1088); conditions: higher = more signal;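 note: binding of Prmt1 protein to compounds spotted on small-molecule microarray slides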
[2] = growth effects on S. cerevisiae YJM789 – YJM789 clinical isolate, OD600, 24 h, basal, primary screen (AID 1089); conditions: higher = more signal, called active from +8 up or from −8 down;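 note: growth of clinical yeast isolate S. cerevisiae YJM 789 seeded 1000 cells per well; test concentration not given here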
[3] = S. pombe growth modifiers, basal conditions – strain 972, OD600, 24 h, no modulator, primary screen (AID 1090);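 note: basal condition with compound alone and no growth modifier present; test concentration not given here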; conditions: S. pombe 972 growth, higher = more signal, called active from +8 up or from −8 down
[4] = budding yeast growth modifiers under rapamycin – strain BY4716, OD600, 96 h, primary screen (AID 1091); note: test concentration not given here; conditions: S. cerevisiae BY4716 + rapamycin, higher = more signal, called active from +8 up or from −8 down
[5] = target: Torsin-1A-interacting protein 2 (Homo sapiens) (UniProt Q8NFQ8); test: small molecules binding lysate-expressed LULL1 – cell lysate, human LULL1 lysate, 635/667 nm fluorescence, primary screen (AID 1092); conditions: small-molecule microarray, hLULL1 lysate binding, 635 nm fluorescence; higher = more signal;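 note: probe is lysate of COS7 cells overexpressing human LULL1; score merges per-feature 667 nm fluorescence with signal-to-noise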
Sequence of Torsin-1A-interacting protein 2 (Homo sapiens) (Q8NFQ8 whole entry, looked up): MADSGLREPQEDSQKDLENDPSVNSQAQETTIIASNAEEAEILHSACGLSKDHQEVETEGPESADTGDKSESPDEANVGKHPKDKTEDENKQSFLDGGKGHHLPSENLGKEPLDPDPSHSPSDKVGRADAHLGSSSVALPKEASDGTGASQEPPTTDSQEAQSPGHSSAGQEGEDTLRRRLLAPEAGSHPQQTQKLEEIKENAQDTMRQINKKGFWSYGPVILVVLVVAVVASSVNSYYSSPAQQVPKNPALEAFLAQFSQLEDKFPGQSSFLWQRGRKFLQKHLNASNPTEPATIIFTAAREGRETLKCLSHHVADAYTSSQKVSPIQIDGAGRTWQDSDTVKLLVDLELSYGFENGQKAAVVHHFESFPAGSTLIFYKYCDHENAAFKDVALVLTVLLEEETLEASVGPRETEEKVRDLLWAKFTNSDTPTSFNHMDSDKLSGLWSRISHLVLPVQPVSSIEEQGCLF

[6] = optical density change of DRC41 E. coli – strain DRC41, OD650, 24 h, E. coli filamentation project, primary screen (AID 1093);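 note: MC1000 strain lacking acrAB efflux and sulA so SOS filamentation is blocked; test concentration not given here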; conditions: E. coli DRC41 growth, higher = more signal, called active from +8 up or from −8 down
[7] = probe aLefty2 binding to arrayed compounds – biochemical, biotinylated probe, 635/667 nm fluorescence, primary screen (AID 1094); conditions: small-molecule microarray, higher = more signal;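 note: score merges spot fluorescence near 667 nm with spot signal-to-noise ratio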
[8] = system: Noggin (protein binding on small-molecule microarray); test: small molecules binding Noggin protein – biochemical, 635/667 nm fluorescence, primary screen (AID 1095); conditions: 635 nm fluorescence, higher = more signal;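 note: score merges 667 nm feature fluorescence with signal to noise over triplicate slides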
[9] = target: Neurogenic locus notch homolog protein 3 (Homo sapiens) (UniProt Q9UM47); test: small molecules binding NOTCH3 protein – biochemical, 635/667 nm fluorescence, primary screen (AID 1096); conditions: small-molecule microarray, 635 nm fluorescence, higher = more signal
Sequence of Neurogenic locus notch homolog protein 3 (Homo sapiens) (Q9UM47 whole entry, looked up): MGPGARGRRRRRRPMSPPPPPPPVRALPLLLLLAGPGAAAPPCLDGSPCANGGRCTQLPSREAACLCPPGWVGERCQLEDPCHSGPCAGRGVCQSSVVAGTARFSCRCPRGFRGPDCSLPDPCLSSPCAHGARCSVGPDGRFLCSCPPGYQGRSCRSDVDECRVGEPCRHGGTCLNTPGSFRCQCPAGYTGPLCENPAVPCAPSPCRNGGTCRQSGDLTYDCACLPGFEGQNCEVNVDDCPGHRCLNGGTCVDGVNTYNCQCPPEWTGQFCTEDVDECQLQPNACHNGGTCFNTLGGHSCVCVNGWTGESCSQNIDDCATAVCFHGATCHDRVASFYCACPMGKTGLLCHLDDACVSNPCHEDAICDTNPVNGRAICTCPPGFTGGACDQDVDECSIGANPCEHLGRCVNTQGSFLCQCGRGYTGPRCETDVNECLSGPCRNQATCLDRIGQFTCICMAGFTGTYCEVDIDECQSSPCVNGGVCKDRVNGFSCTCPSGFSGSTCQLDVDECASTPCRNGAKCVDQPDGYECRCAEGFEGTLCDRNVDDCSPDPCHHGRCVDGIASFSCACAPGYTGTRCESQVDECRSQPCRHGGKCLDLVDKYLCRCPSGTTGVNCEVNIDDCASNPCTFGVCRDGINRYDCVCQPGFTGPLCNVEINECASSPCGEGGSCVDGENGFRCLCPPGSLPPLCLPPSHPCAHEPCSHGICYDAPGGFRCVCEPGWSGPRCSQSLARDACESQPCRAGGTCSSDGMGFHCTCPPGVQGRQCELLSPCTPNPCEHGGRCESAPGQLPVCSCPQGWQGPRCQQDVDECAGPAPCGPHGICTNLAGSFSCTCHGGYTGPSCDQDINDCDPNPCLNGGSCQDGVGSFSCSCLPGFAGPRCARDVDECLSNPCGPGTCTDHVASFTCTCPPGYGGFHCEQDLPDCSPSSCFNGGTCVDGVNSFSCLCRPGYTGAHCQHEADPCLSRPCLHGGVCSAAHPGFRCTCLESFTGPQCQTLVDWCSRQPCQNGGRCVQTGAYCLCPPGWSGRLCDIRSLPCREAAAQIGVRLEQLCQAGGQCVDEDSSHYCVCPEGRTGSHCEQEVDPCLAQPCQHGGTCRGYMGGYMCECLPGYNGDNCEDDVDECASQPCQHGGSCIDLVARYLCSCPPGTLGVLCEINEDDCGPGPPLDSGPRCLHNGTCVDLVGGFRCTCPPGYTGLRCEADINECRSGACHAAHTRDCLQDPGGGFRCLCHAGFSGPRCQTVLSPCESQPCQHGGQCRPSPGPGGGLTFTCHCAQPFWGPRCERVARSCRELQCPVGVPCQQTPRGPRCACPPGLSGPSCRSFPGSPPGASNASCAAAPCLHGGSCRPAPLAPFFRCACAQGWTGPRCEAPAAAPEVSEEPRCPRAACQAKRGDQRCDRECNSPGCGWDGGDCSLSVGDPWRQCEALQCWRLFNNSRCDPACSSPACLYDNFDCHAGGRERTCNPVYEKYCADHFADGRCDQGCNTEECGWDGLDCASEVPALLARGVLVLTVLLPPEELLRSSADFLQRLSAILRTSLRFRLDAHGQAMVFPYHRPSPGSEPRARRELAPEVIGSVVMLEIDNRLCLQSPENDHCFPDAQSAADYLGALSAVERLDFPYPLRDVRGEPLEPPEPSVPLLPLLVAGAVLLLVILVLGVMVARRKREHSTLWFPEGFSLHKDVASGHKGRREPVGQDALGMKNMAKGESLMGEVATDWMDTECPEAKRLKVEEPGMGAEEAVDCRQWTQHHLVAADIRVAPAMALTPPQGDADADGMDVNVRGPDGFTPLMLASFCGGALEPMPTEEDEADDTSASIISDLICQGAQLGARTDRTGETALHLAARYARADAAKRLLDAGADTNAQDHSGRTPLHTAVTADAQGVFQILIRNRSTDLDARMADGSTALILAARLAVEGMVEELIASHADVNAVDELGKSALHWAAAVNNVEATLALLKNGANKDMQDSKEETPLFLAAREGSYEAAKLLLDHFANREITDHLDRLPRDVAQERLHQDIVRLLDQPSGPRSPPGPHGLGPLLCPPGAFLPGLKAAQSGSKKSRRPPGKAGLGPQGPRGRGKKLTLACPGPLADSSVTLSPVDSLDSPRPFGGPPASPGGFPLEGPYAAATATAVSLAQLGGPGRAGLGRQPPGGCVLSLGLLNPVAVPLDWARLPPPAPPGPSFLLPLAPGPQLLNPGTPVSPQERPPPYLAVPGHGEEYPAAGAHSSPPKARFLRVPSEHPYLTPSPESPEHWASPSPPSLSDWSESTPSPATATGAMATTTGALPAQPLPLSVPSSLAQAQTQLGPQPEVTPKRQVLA

[10] = probe aEGFR binding to arrayed compounds – biochemical, biotinylated probe, 635/667 nm fluorescence, primary screen (AID 1097); conditions: small-molecule microarray, higher = more signal;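 note: probe is a biotinylated anti-EGFR antibody binding compounds printed on slides; score combines fluorescence near 667 nm and signal to noise of each spot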

Row | SMILES | composite z-score [1] | z-score [2] | z-score [3] | z-score [4] | composite z-score [5] | z-score [6] | composite z-score [7] | composite z-score [8] | composite z-score [9] | composite z-score [10]
1 | CC(C)[C@H]1NC(=O)[C@@]23C(=O)N[C@@H](Cc4ccccc4)C2[C@H](C)[C@@]2(C)O[C@H]2C3/C=C/CCC/C=C/CNC(=O)[C@H](Cc2ccccc2)NC1=O (stereo not given in full) | 0.776 | 0.249 (inactive) | -1.4 (inactive) | -0.622 (inactive) | 2.47 | 0.139 (inactive) | -0.232 | 1.22 | 0.419 | -0.161
2 | CN1C(=O)[C@@]2(Cc3ccccc3)N=C(c3ccc(OCCCO)cc3)O[C@H]2c2ccccc21 | 1.56 | -1.28 (inactive) | -4.11 (inactive) | 0.843 (inactive) | 2.94 | 0.291 (inactive) | 0.109 | 0.955 | 1 | -0.0982
3 | O=C1OCCC=C[C@H]2OC34C=CCN(c5ccc(Cl)cc5)C(=O)[C@H]3N(CCCCCCO)C(=O)[C@@H]4C12 (stereo not given in full) | 0.117 | 0.115 (inactive) | -1.1 (inactive) | -0.337 (inactive) | 0.455 | 1.78 (inactive) | -0.139 | -0.979 | -0.379 | -0.191
4 | Cc1ccc(S[C@]2(C(=O)NCc3ccccc3)CC(=O)N(Cc3cc(C(F)(F)F)cc(C(F)(F)F)c3)[C@@H]2c2ccc(CO)cc2I)cc1 | -0.455 | 0.269 (inactive) | -2.56 (inactive) | 0.49 (inactive) | 0.742 | -0.607 (inactive) | 0.01 | -1.71 | -1.93 | -0.3
5 | C[C@]1(C(=O)O)c2ccccc2C(=O)N(Cc2ccc(OC(F)(F)F)cc2)[C@H]1c1ccc(CO)cc1 | -0.0461 | -0.691 (inactive) | -0.767 (inactive) | -0.686 (inactive) | 0.945 | 0.402 (inactive) | 0.122 | -0.94 | -0.505 | -0.179
6 | CC(C)c1ccc(NN2C(C(O)Cc3ccccc3)C=CC3C(=O)N(c4ccccc4)C(=O)C32)cc1 (stereo not given) | 1.48 | -0.619 (inactive) | -0.699 (inactive) | 0.844 (inactive) | 3.51 | -1.36 (inactive) | 0.388 | 0.294 | 1.07 | 0.205
7 | O=C(N1CCOCC1)[C@@]1(CCS(=O)(=O)c2ccccc2)N=C(c2ccc(OCCCO)cc2)O[C@H]1c1ccccc1 | 1.44 | 0.487 (inactive) | 0.395 (inactive) | -0.0156 (inactive) | 3.56 | 0.746 (inactive) | 0.352 | 0.136 | 1.15 | 0.156
8 | O=C1O[C@H](c2ccccc2)[C@H](c2ccccc2)N2[C@H]1[C@@H](C(=O)Nc1nc3ccccc3s1)[C@]1(C(=O)Nc3ccc(C#CC4=CCCCC4)cc31)[C@H]2c1ccc(O)cc1 | 1.55 | 0.556 (inactive) | 0.589 (inactive) | 0.401 (inactive) | 2.88 | 1.97 (inactive) | -0.12 | 1.1 | 1.06 | -0.0679
9 | COCCOC(=O)N1C(=O)[C@@]2(c3cc(C#CCNC(N)=O)ccc31)[C@H](c1ccc(OCCO)cc1)N1[C@H](c3ccccc3)[C@H](c3ccccc3)OC(=O)[C@H]1[C@@H]2C(N)=O | 0.981 | 2.18 (inactive) | 1.16 (inactive) | 2.29 (inactive) | 1.92 | 1.11 (inactive) | 0.221 | 0.228 | 0.542 | 0.387
10 | CC(C)N1CC=CC23O[C@@H]4/C=C\CCCOC(=O)C4[C@H]2C(=O)N(CCCCCCO)[C@@H]3C1=O (stereo not given in full) | 0.529 | 0.226 (inactive) | -2.03 (inactive) | -0.331 (inactive) | 3.18 | 2 (inactive) | -0.121 | -1.26 | -0.112 | -0.152
11 | COc1ccc([Si](C)(C)[C@H]2[C@H](CC(=O)N3Cc4ccccc4C[C@H]3CO)O[C@@]3(C(=O)N(Cc4ccc(N5C(=O)c6cccc7cccc5c67)cc4)c4ccccc43)[C@@H]2C)cc1 | 1.56 | -0.823 (inactive) | 1.17 (inactive) | 2.88 (inactive) | 2.7 | 0.489 (inactive) | -0.178 | 1.14 | 1.15 | -0.027
12 | O=C(O)[C@H]1C[C@H]2C(=O)N[C@@H](Cc3ccccc3)C(=O)N2[C@H]1c1cccc(OCCO)c1 | 1.46 | 0.893 (inactive) | -1.11 (inactive) | -0.629 (inactive) | 2.14 | 0.446 (inactive) | 0.127 | 1.74 | 0.814 | 0.206
13 | [N-]=[N+]=NCc1ccccc1[C@@H]1OC(c2ccc(OCCCO)cc2)=N[C@]1(Cc1ccccc1N=[N+]=[N-])C(=O)NCCN1CCOCC1 | 1.55 | -0.563 (inactive) | -4.92 (inactive) | -0.889 (inactive) | 3.26 | 0.118 (inactive) | 0.0814 | 1.6 | 1.05 | 0.0809
14 | COc1ccc([Si](C)(C)[C@@H]2[C@@H](CC(=O)N3Cc4ccccc4C[C@H]3CO)O[C@]3(C(=O)N(Cc4ccc(N5CCC5=O)cc4)c4ccccc43)[C@H]2C)cc1 | 1.55 | 0.68 (inactive) | 1.02 (inactive) | 3.23 (inactive) | 2.77 | 0.409 (inactive) | -0.0945 | 1.32 | 1.14 | -0.0954
15 | COC(=O)[C@@]1(Cc2ccc(OC)cc2)[C@H]2c3cc(C(=O)N4CCCC4)n(Cc4ccc(S(C)(=O)=O)cc4)c3C[C@H]2CN1C(=O)c1ccccc1 | -0.42 | -0.288 (inactive) | 0.868 (inactive) | 1.16 (inactive) | 3 | -0.247 (inactive) | 0.205 | 0.419 | 1.02 | 0.297
16 | CC(=O)N1CC(C(O)C2C=CC3C(=O)NC(=O)C3N2Nc2ccc(Cl)cc2Cl)c2ccccc21 (stereo not given) | 0.825 | 1.14 (inactive) | 0.734 (inactive) | 1.81 (inactive) | 2.74 | -0.948 (inactive) | 0.131 | -0.575 | 0.91 | -0.0594
17 | [N-]=[N+]=NCc1ccccc1[C@@H]1OC(c2ccc(OCCCO)cc2)=N[C@]1(Cc1ccccc1N=[N+]=[N-])C(=O)N1CCCCC1 | 1.38 | -0.0524 (inactive) | -1.17 (inactive) | 2.24 (inactive) | 3.18 | 0.379 (inactive) | 0.0216 | 0.345 | 0.921 | 0.706
18 | CC(C)C[C@@H]1NC(=O)[C@@]23C(=O)N[C@@H](Cc4ccccc4)C2[C@H](C)[C@@]2(C)O[C@H]2C3/C=C/C/C=C\CNC(=O)[C@@H](C)NC1=O (stereo not given in full) | 0.5 | -0.939 (inactive) | -1.17 (inactive) | -1.35 (inactive) | -0.408 | 0.624 (inactive) | -0.178 | 0.33 | 0.195 | -0.131
19 | COCC(=C=CC[C@@H](O)c1cccc(OCCO)c1)CCO | 0.783 | 0.0995 (inactive) | 0.114 (inactive) | -0.0032 (inactive) | 0.939 | 0.0464 (inactive) | -0.171 | 0.225 | 0.669 | 0.102
20 | COCCOC(=O)N1C(=O)[C@@]2(c3cc(C#CCCO)ccc31)[C@H](C(N)=O)[C@H]1C(=O)O[C@H](c3ccccc3)[C@H](c3ccccc3)N1[C@@H]2c1ccc(OCCO)cc1 | 1.54 | 1.94 (inactive) | 0.63 (inactive) | 2.82 (inactive) | 3.02 | -0.187 (inactive) | -0.161 | 0.632 | 0.992 | 0.0754
21 | COC(=O)[C@@]1(Cc2ccc(F)cc2)[C@H]2c3cc(C(=O)N(C)C)n(Cc4ccc(O)c(OC)c4)c3C[C@H]2CN1C(=O)c1ccccc1 | 0.423 | 0.0973 (inactive) | -1.2 (inactive) | 0.485 (inactive) | 2.2 | 1.02 (inactive) | 0.0043 | 0.718 | 1.13 | 0.0977
22 | CN1C(=O)C2C=CC(C(O)c3cc(C(F)(F)F)cc(C(F)(F)F)c3)N(Nc3ccccc3)C2C1=O (stereo not given) | 0.237 | -0.506 (inactive) | -0.714 (inactive) | -0.785 (inactive) | 3.85 | -0.565 (inactive) | -0.194 | 0.325 | 0.377 | -0.155
23 | Cc1cccc([C@H]2C[C@H]3C(I)=C[C@@H]2C(=O)[C@]32CO2)c1 | -0.614 | -2.5 (inactive) | -20.2 (active) | -2.15 (inactive) | -0.842 | -0.2 (inactive) | 0.0735 | 0.461 | -0.0085 | -0.108
24 | CN(C)CCCCCCNC(=O)[C@@H]1C[C@@H]2C(=O)N[C@@H](CCCCN)C(=O)N2[C@@H]1c1ccc(O)cc1 | 1.54 | -0.38 (inactive) | -3.54 (inactive) | -0.958 (inactive) | 4.67 | 1.98 (inactive) | 1.87 | 2.25 | 1.02 | 1.31
25 | [N-]=[N+]=NCc1ccccc1[C@@H]1OC(c2ccc(OCCCO)cc2)=N[C@]1(Cc1ccccc1)C(=O)NCCN1CCOCC1 | 1.53 | 0.469 (inactive) | 0.75 (inactive) | 0.83 (inactive) | 2.92 | 1.11 (inactive) | 0.242 | 0.512 | 1.09 | 0.591
26 | C=CC1c2cc(O)c(OC)cc2CCN1Cc1ccc([N+](=O)[O-])o1 (stereo not given) | -0.047 | 0.994 (inactive) | -0.61 (inactive) | 0.757 (inactive) | 2.77 | 0.694 (inactive) | 0.0761 | -0.273 | 0.606 | 0.0779
27 | COc1ccc([Si](C)(C)[C@H]2[C@H](CCO)O[C@@]3(C(=O)N(Cc4ccccc4)c4ccc(N5CCOC5=O)cc43)[C@@H]2C)cc1 | 1.13 | 0.948 (inactive) | -0.0089 (inactive) | 16.7 (active) | 1.64 | 0.147 (inactive) | -0.0769 | 0.517 | 1.12 | -0.0152
28 | COC(=O)C(CC#Cc1ccc2c(c1)[C@]1(C(=O)N2)[C@H](c2ccc(O)cc2)N2[C@H](c3ccccc3)[C@H](c3ccccc3)OC(=O)[C@H]2[C@@H]1C(=O)N1CCCCCCC1)C(=O)OC | 1.53 | -1.87 (inactive) | -1.29 (inactive) | -0.939 (inactive) | 4.02 | 0.88 (inactive) | 1.5 | 1.91 | 1.14 | 0.804
